Inconclusive results are not listed. The source made the active and inactive calls. The call rests on the fitted dose curve.
biological target: Atrial natriuretic peptide receptor 1 (Homo sapiens) (UniProt P16066); test: Natriuretic polypeptide receptor (hNpr1) antagonism - Pilot CMLD screen (AID 1347052); settings: HEK293 hNpr1 GloSensor cGMP luminescence, ANP-stimulated; series mostly up to 9.22 µM;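 further: HEK293 cells with hNpr1 stimulated by hNppA peptide at 0.1 nM; cGMP level read as GloSensor luciferase luminescence after agonist stimulation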
Sequence (P16066 whole entry, looked up): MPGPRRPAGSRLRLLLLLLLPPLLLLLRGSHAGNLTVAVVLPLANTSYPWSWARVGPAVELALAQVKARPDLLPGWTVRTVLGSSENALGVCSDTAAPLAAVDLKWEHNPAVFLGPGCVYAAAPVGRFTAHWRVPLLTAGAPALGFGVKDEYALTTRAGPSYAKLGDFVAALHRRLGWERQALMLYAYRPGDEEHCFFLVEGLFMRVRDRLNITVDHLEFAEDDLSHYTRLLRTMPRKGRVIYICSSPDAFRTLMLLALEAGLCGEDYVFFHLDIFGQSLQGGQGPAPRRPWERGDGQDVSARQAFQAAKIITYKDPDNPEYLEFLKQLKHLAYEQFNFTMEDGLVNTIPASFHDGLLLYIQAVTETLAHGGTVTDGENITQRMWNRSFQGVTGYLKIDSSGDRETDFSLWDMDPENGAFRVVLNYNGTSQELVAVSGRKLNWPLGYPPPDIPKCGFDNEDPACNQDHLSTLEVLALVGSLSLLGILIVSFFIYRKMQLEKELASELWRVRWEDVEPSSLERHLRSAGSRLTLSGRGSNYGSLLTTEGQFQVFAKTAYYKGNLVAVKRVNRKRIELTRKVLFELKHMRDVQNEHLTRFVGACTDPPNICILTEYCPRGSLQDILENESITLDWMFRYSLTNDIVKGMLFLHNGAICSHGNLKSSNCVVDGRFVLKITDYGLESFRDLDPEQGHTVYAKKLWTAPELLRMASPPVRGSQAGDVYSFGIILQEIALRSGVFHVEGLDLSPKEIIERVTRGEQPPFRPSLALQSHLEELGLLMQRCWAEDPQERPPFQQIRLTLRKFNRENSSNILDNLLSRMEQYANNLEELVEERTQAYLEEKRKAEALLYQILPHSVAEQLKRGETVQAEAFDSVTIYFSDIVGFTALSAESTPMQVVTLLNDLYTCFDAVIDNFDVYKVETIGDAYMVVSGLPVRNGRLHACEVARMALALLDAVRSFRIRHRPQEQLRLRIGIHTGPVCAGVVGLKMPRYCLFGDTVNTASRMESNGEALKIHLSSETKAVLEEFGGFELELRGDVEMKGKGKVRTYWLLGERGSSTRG

Potency, inactive:
COC(=O)[C@@H]1CC[C@H](C)[C@@H](c2ccc(C)cc2)N1C(=O)c1ccc(C=NOC[C@@H](O)[C@H]2O[C@@H]3OC(C)(C)O[C@H]3[C@@H]2O)cc1
CCCCCCCC1=CC2=CC(=O)C(C)(O)C(=O)C2=CN1CCCC (stereo not given)
COc1cc(O)c(C(=O)C=Cc2ccccc2)c(O)c1
C=CCOC(=O)C(C(C)=O)[C@@H](NC(=O)OC)c1cccs1 (stereo not given in full)
CCCCCCN1C(=O)CC[C@@]23C1=NC(C(=O)OC)=C(C(=O)OC)[C@@H]2N(Cc1ccccc1)c1ccccc13
CC(C)=CCCC(C)=CCON=C1C[C@@H](O)[C@@H](O)[C@@H]2[C@H]3C(=O)N(c4ccc(F)cc4F)C(=O)[C@@H]3CC[C@H]12
C=C(C(=O)OCC)C(=O)c1ccccc1
CCN1C(=NCc2ccc(OC)cc2)N[C@@H](CCc2ccccc2)[C@H](C(=O)NCc2ccc(OC)cc2)[C@H]1C
O=C(NC(CC1=CCCCC1)c1ccccc1)C(F)(F)F (stereo not given)
CCN(CC)CCCN=C1NC(c2ccccc2)C(C(=O)OC)=C(C)N1CC (stereo not given)
C=CC1=C2C=C(C3CC3)N(C3CCCCC3)C=C2C(=O)C(C)(OC(=O)c2ccco2)C1=O (stereo not given)
CC(=O)OC[C@H]1O[C@@H](ON=C2C[C@@H](O)[C@@H](O)[C@@H]3[C@H]4C(=O)N(C5CCCCC5)C(=O)[C@@H]4CC[C@@H]23)[C@H](OC(C)=O)[C@@H](OC(C)=O)[C@H]1OC(C)=O
C=CC[C@@H]1C=C[C@H](ON=C(C)CCN2CCCCc3nc(C)c(C)cc32)[C@H](CO)O1
COC(=O)[C@H](COC(C)(C)C)NC(=O)O[C@@H]1C(=O)c2ccc(OC)cc2O[C@H]1c1cccc(C(F)(F)F)c1
CC(C)(C)OC(=O)NCCCC1=CC2=CC(=O)C(C)(O)C(=O)C2=CO1 (stereo not given)
CC(C)=NOCc1ccc(-c2cn([C@@H]3COC[C@@H]3O)nn2)cc1
COc1ccc2c(c1)O[C@@H](c1ccc3c(c1)OCO3)[C@H](O)C2=O
CCC12C=C(C=Cc3ccccc3)C(CC)(C1)C(c1ccccc1)CC2=O (stereo not given)
CCN1C(=NCCc2ccccn2)NC(c2cccc(C(F)(F)F)c2)C(C(=O)OC)=C1C (stereo not given)
COC(=O)N1[C@H]2CC[C@@]3(C)CC(=O)C[C@]1(C)C3c1ccccc12
COC(=O)CC=C1c2ccc3c(c2[C@@H](OC)[C@@H]1C)OCO3
C[C@H]1COC(=O)[C@H](Cc2ccccc2)NC(=O)[C@@H](C)COC(=O)[C@H](Cc2ccccc2)NC1=O
COC(=O)[C@H](COC(C)(C)C)NC(=O)O[C@@H]1C(=O)c2ccc(OC)cc2O[C@H]1c1ccc2c(c1)OCO2
COC(=O)N[C@@H](c1ccco1)C(C(C)=O)C(=O)OC (stereo not given in full)
C=CCNC(=O)[C@H]1C=C(OC)C(=O)C[C@H]2c3ccccc3C[C@]12C

From PubChem BioAssay (NCATS)
